From PubChem BioAssay
Pf growth 48h: Primary qHTS for delayed death inhibitors of the malarial parasite plastid, 48 hour incubation | Potency, µM (top dose mostly 28.7 µM), inactives show at the top dose activity change, negative = inhibition, hits mostly inhibitors | P. falciparum luciferase growth in erythrocytes, 48 h | actives 5.9% (n = 310,000); also: potency is read from the fitted curve at half-maximal effect; % is scaled to controls: 0 for no effect and ±100 for the full control effect
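In quantitative HTS format, infected erythrocytes bearing luciferase-reporter parasites were treated for a single generation at 37 C. Luminescence after adding detection reagent served as the growth measure.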
HCMV inh: qHTS Assay for inhibitors of the human cytomegalovirus (HCMV); activity change, negative = inhibition, % at 57.5 µM; actives 4.5% (n = 410,000); HFF cells, HCMV-luciferase reporter, 72 h; stronger effect = lower value; in the data active = activity change below about -60%; inconclusive = no clear call, values can overlap the other calls; inactive = above about -39%; also: % is scaled to controls: 0 for no effect and ±100 for the full control effect
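After 16 h attachment at 37C, HFF cells received test compound and HCMV-luciferase (1 PFU/cell); reporter luminescence read 72 h later, data normalized against buffer-only and known inhibitor Salinomycin.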
Pf growth 96h: Primary qHTS for delayed death inhibitors of the malarial parasite plastid, 96 hour incubation; Potency, µM (top dose mostly 28.7 µM), inactives show at the top dose activity change, negative = inhibition, actives largely listed as inhibitors; actives 6.9% (n = 320,000); P. falciparum luciferase reporter growth, 96 h; also: potency is read from the fitted curve at half-maximal effect; % is scaled to controls: 0 for no effect and ±100 for the full control effect
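Cell-based qHTS: luciferase-tagged P. falciparum in erythrocytes (2% hematocrit, 0.05% parasitemia final) incubated with compounds for 96 hours, 37 C, 5% CO2; luciferase detection reagent then added and luminescence measured.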
Shiga toxin inh: A qHTS for Small Molecule Inhibitors of Shiga Toxin. Vero cells, Shiga toxin protein synthesis inhibition reporter. inhibition, % at 38.7 µM. actives 9.2% (n = 290,000); in the data active = inhibition mostly above about 28%, no sharp cut-off; inactive = mostly below about 43%; also: 0% is about no effect
CHX counter: Cycloheximide Counterscreen for Small Molecule Inhibitors of Shiga Toxin. cell reporter, cycloheximide protein synthesis inhibition counterscreen. max response, %. actives 12% (n = 300,000). AID 2314, 2010; in the data active = max response mostly above about 13%, no sharp cut-off; inactive = mostly below about 14%; also: read at 38.3 µM for the half of the compounds with a filed dose; 0% is about no effect
* hit, by the source's call; i = inactive; ? = inconclusive; / = no result shown; + = active, no number; [ ] = remark or other dose. This is a sample that favours compounds with a hit; in the whole collection about 20% have one here. Unless noted, calls follow the shape of the dose curve; as a rule, active = well fitted inhibition curve with a large enough effect; inconclusive = small, poorly fitted or top-dose-only effect, or another doubt; inactive = no such curve, though single readings can be large or run the other way.

SMILES	Pf growth 48h	HCMV inh	Pf growth 96h	Shiga toxin inh	CHX counter
COc1ccc(N(C(=O)c2csnn2)C(C(=O)NC2CCCC2)c2ccccc2)cc1 (stereo unspecified)	0%	2	-24%	-11	27
Cn1c(SCC(=O)NC2CCCC2)nnc1-c1ccco1	15%	-37	1%	-7	-3
CCCCn1c(=O)[nH]c(=O)c2c1nc(-c1ccccn1)n2CC	-3%	81	-28%	-11	-2
COc1ccc([N+](=O)[O-])cc1NC(=O)C(C)OC(=O)C1CCC1 (stereo unspecified)	14%	-31	0%	/	/
C=C(C)CSc1nc2c(cc1C#N)CCC2	-3%	17	15µM*	5	-1
COc1ccc(CCC(=O)Nc2cnc3ccccc3c2)cc1	?	24	?	79*	32*
CC1(C)CC(c2nc(-c3ccc([N+](=O)[O-])cc3)cs2)CCO1 (stereo unspecified)	21%	-18	10%	43	17*
Cn1nc(C(F)(F)F)c2cc(C(=O)Nc3ccc(F)c(Cl)c3)sc21	3.3µM*	-75*	2.1µM*	7	0
Cc1cc2c(s1)c1cnn(Cc3ccc(C)c(F)c3F)c(=O)c1n2C	/	/	/	-5	-7
O=C(N/C(=C/c1cccc([N+](=O)[O-])c1)C(=O)N1CCCCC1)c1ccco1	7%	-8	-18%	-3	-2
COc1ccc(Cl)cc1NS(=O)(=O)c1cccc(C(=O)NCC2(N(C)C)CCCCC2)c1	?	-9	15µM*	-12	3
Cc1nc2ccc(NC(=O)c3cccnc3)cc2s1	2%	-10	23%	55	8
CCCCCC1CCC(c2ccc(C(N)=O)cc2)CC1 (stereo unspecified)	1%	-14	2.9µM*	-17	-2
COc1ccc(S(=O)(=O)N2CCN(c3ccccc3)CC2)cc1	17%	-30	32%	-1	2
O=C(Nc1ccc(C2SCCS2)cc1)c1ccccc1	144%	56	245%	136*	60*
CCN(CC)C(=O)CC(c1cc(OC)c(OC)c(OC)c1)c1c(O)cc(OC)cc1OC (stereo unspecified)	?	-25	?	1	-3
COc1ccc(-n2ccc3ccccc32)cc1	42%	-20	33%	32	25*
COc1ccc(OC)c(N(C(=O)c2snc(C(N)=O)c2N)C(C(=O)NCC2CCCO2)c2ccc3ncccc3c2)c1 (stereo unspecified)	?	-31	13%	-12	-3
C=CCNC(=O)c1oc2ccc(S(=O)(=O)N(CC)CC)cc2c1C	?	-23	10µM*	-4	6
CCOc1ccc(-c2n[nH]c(=S)c3ccccc23)cc1	?	-39	1.7µM*	-5	-4
CCCCn1c(NCCN(C)C)nc2c1c(=O)[nH]c(=O)n2C	24%	-8	4.7µM*	17	8
CCOc1ccc(S(=O)(=O)n2nc(C)c(S(=O)(=O)N3CCCCCC3)c2C)cc1	/	0	/	/	/
Cc1ccc(S(=O)(=O)Nc2nc3ccc(S(C)(=O)=O)cc3s2)cc1	-12%	?	12µM*	-11	-1
COc1cc(NC(=O)C2=C(N3CCOCC3)/C(=C/c3ccc(Cl)cc3)CC2)cc(OC)c1OC	-10%	45	1%	-4	0
Cc1c(C(=O)NC2CC(C)(C)NC(C)(C)C2)oc2c(Cl)cccc12	/	-11	/	/	/
SMILES	Pf growth 48h	HCMV inh	Pf growth 96h	Shiga toxin inh	CHX counter
COC(=O)[C@@H]1[C@@H](CO)[C@@H]2Cn3c(cccc3=O)[C@@H]2N1C(=O)c1ccccc1	/	-5	/	/	/
CCc1ccc(C(=O)/C=C/c2cnn(C)c2C)s1	245%	60	475%	34*	23*
CN(CCCNC(=O)c1cn(C)c2ccc(S(=O)(=O)N(C)C)cc2c1=O)c1ccccc1	-24%	-64*	-25%	-8	-2
CC(=O)Nc1ccc(N2CCCC(C)C2)c([N+](=O)[O-])c1 (stereo unspecified)	-19%	?	-1%	-8	-9
CC1=C(C(=O)N2CCOCC2)CC(CC(=O)NCc2cccs2)C(=O)N1Cc1ccc(C(C)(C)C)cc1 (stereo unspecified)	/	-12	/	/	/
O=S(=O)(Oc1ccc(Cl)cc1)c1cccc2cccnc12	16%	?	64%	35	16*
CCOC(=O)[C@]12Cc3cc(OC)c(OC)cc3[C@H]1N(Cc1ccccc1)C(=O)c1ccccc12	/	63	/	/	/
CCN(CCn1cccn1)Cc1cn[nH]c1-c1ccc(-c2ccccc2)cc1	2.9µM*	61	-2%	42	11
COc1ccc(N2CCN(C(=O)CCn3c(=O)c4cccn4c4cccnc43)CC2)cc1	/	-25	/	/	/
CC1(C)COCN1S(=O)(=O)c1ccc(C(=O)Nc2nnc(-c3ccc(Cl)s3)o2)cc1	4.1µM*	/	-17%	-8	0
Cc1ccc2[nH]c(C(=O)N3CCOCC3)cc2c1	3%	-11	-6%	17	+
Cc1csc(C(=O)NN)c1N(C)C	2%	-4	1%	74*	32*
O=C(c1cccc(C(=O)N2CCC(O)(c3ccccc3)CC2)c1)N1CCC(O)(c2ccccc2)CC1	/	26	/	/	/
COc1ccccc1N1CCN(CC(=O)Nc2ccccc2C(=O)NC(C)c2ccccc2)CC1 (stereo unspecified)	12µM*	18	?	/	/
O=C(COc1ncnc2scc(-c3ccc(Cl)cc3)c12)NCc1ccco1	-7%	4	?	53*	27
C/C(=N\NC(=O)c1nc2ccccn2c1C)c1cc2ccccc2o1	-20%	?	?	32	18
CCn1c(=O)n(CC)c2cc(S(=O)(=O)Nc3cc(C)cc(C)c3C#N)ccc21	?	-10	/	-4	-5
O=C1c2ccccc2C(=O)N1CCSC(=S)N1CCOCC1	72%	-28	11%	51	26*
CC1CCCN(c2ccc3nc4ccccc4c(=O)n3n2)C1 (stereo unspecified)	138%	59	?	13	2
O=C(Nc1ccccc1C(=O)OCC(=O)c1c[nH]c2ccccc12)c1ccco1	18%	15	?	82*	57*
CCC1=C/C(=C/c2sc3ccccc3[n+]2CC)CC(C)(C)C1	?	-40	15%	6	-6
Cc1cccc(NC(=O)c2cc(-c3cc(C)c(C)cc3O)n[nH]2)c1	/	50	?	43*	28*
O=S(=O)(Nc1cccnc1)c1ccc(Cl)c(C(F)(F)F)c1	-7%	37	8%	-2	2
O=C(Nc1nc2ccccc2s1)c1ccccc1	i	97	i	91*	28*
